We go through 13 compounds from PubChem BioAssay (EPA / NIEHS).

Records with an inconclusive call do not appear. Calls of active or inactive are those of the source. How the source made its calls, unless noted: active means hit-call score of the fitted dose curve at least 0.9, where 1 is the maximum; inactive means score below 0.9.

The nature of assay [1]: CCTE_Shafer_MEA_dev_AB: CCTE's Alamar Blue Assay for Cytotoxicity in the Neural Network Formation Assay, Shafer Lab (AID 2284083; active means hit-call score of the fitted dose curve at least 0.9, where 1 is the maximum;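 further: twelve days of exposure from plating with re-dosing on DIV 5 and 9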). An outline of the steps: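 Primary rat cortical neurons on PEI-coated 48-well MEA plates, 1.5 x 10^5 cells/well in laminin drop; compound exposure from day 0 of plating for twelve days, renewed at medium changes on DIV 5 and 9. Viability read as resazurin reduction by fluorescence, relative to DMSO.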
A general note: Alamar Blue is a resazurin reagent that responds to reducing activity.

Assay [2] can be described thus: UKN2_HCS_IMR90_neural_migration: University of Konstanz (UKN) Leist Lab Neural Crest Cell Migration Assay in human induced IMR90 Pluripotent Stem Cells (UKN2) (AID 2284204). As to conditions: actives raise or lower the signal. An outline of the steps: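 High-content imaging of calcein-AM and Hoechst stained cells quantifies migration into a stopper-defined gap after 24 h compound exposure. Neural crest cells from IMR90 iPSC migrated 24 h in EGF/FGF N2-S medium before dosing; DMSO baseline.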

The nature of assay [3]: IUF_NPC1b_proliferation_BrdU_72hr: Leibniz Research Institute for Environmental Medicine (IUF) 72-hour Neural Progenitor Cell Bromodeoxyuridine (BrdU) Proliferation Assay (NPC1b) (AID 2284207). An outline of the steps:
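Human fetal cortex-derived (GW 16-19) neural progenitor spheres, 0.25-0.35 mm, one per well in EGF/FGF proliferation medium, exposed to compound for 72 h at 37C, pH 7.2-7.6. BrdU incorporation over the final 16 h read by luminescence ELISA, relative to DMSO.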

The nature of assay [4]: IUF_NPC1a_proliferation_area_72hr: Leibniz Research Institute for Environmental Medicine (IUF) 72-hour Neural Progenitor Cell Proliferation Area Assay (NPC1a) (AID 2284208). An outline of the steps:
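Proliferation read as increase in sphere area by phase-contrast imaging over 72 h continuous compound exposure (no renewal) of hNPC spheres grown with EGF/FGF at 37C, 5% CO2. Growth-factor withdrawal served as positive control; DMSO as baseline.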

Assay [5] can be described thus: IUF_NPC1_viability_72hr: Viability Assessment at 72 hours in the Leibniz Research Institute for Environmental Medicine (IUF) Neural Progenitor Cell Proliferation Assay (NPC1) (AID 2284209). An outline of the steps: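 Three-day continuous exposure of human neural progenitor spheres under EGF/FGF-driven proliferation; cell viability scored by alamar blue signal versus DMSO.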

Assay [6] in a line: UKN2_HCS_IMR90_cell_viability: Viability Assessment in the University of Konstanz (UKN) Leist Lab Neural Crest Cell Migration Assay in human induced IMR90 Pluripotent Stem Cells (UKN2) (AID 2284233).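 Further: cells exposed to compound for 24 h after a 24 h migration phase.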 An outline of the steps: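 After calcein-AM/Hoechst staining, viability is quantified by high-content fluorescence imaging, relative to DMSO, in iPSC (IMR90)-derived neural crest cells. Exposure lasts 24 h, starting after a 24 h migration period on PLO/laminin/fibronectin coating.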

The nature of assay [7]: IUF_NPC2c_oligodendrocyte_migration_120hr: Leibniz Research Institute for Environmental Medicine (IUF) 120-hour Neural Progenitor Cell Migration Assay for Oligodendrocyte Migration (NPC2c) (AID 2284297).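 Further: O4-positive oligodendrocyte migration distance divided by radial glia migration distance.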 An outline of the steps: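 Exposure runs 5 days from differentiation onset at 37C, seven concentrations plus solvent control, DMSO at most 0.1%, applied to primary hNPC spheres on laminin. After fixation, O4 immunostaining gives oligodendrocyte distance from the sphere core, relative to radial glia migration.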

The nature of assay [8]: IUF_NPC2a_radial_glia_migration_120hr: Leibniz Research Institute for Environmental Medicine (IUF) 120-hour Neural Progenitor Cell Migration Assay for Radial Glia Migration (NPC2a) (AID 2284298). An outline of the steps: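 Migration distance in um, sphere core edge to migration-area edge, derived by nuclei-density algorithm from Hoechst images after 120 h compound exposure. Primary hNPC spheres differentiated on poly-D-lysine/laminin in N2 medium, 37C; medium half-replaced day 3.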

A short description of assay [9]: IUF_NPC2a_radial_glia_migration_72hr: Leibniz Research Institute for Environmental Medicine (IUF) 72-hour Neural Progenitor Cell Migration Assay for Radial Glia Migration (NPC2a) (AID 2284299). An outline of the steps:
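Spheres of human primary neural progenitors migrate on poly-D-lysine/laminin under compound exposure at 37C, 5% CO2. The 72 h radial glia migration distance comes from brightfield images, measured manually.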

Assay [10] in a line: IUF_NPC2b_neuronal_migration_120hr: Leibniz Research Institute for Environmental Medicine (IUF) 120-hour Neural Progenitor Cell Migration Assay for Neuron Migration (NPC2b) (AID 2284300). In outline: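 TUBB3-positive neurons are imaged after 120 h of differentiation, and their mean distance from the sphere edge is normalised to radial glia migration. Single 0.3 mm fetal hNPC spheres on poly-D-lysine/laminin received 7 compound concentrations, ≤0.1% DMSO, refreshed at day 3.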

The nature of assay [11]: IUF_NPC3_neuronal_differentiation_120hr: Leibniz Research Institute for Environmental Medicine (IUF) 120-hour Neuronal Differentiation Assay (NPC3) (AID 2284301). An outline of the steps:
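Value is percent TUBB3-positive neurons among Hoechst-stained nuclei in the migration area, scored by trained CNN after 120 h differentiation. Primary hNPC spheres on poly-D-lysine/laminin, N2 medium, continuous dosing from day 0, half-refeed day 3; DMSO reference.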

The nature of assay [12]: IUF_NPC4_neurite_length_120hr: Leibniz Research Institute for Environmental Medicine (IUF) 120-hour Neuronal Morphology Assay for Neurite Length (NPC4) (AID 2284302). In outline:
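Neurite length, the mean in um across TUBB3-stained neurons, is derived by skeletonization of high-content images after 120 h differentiation. Compound exposure, 7 concentrations plus solvent control, ran from plating of hNPC spheres on poly-D-lysine/laminin, with medium half-replaced on day 3.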

Assay [13] can be described thus: IUF_NPC2-5_cytotoxicity_72hr: Cytotoxicity Assessment at 72 hours in the Leibniz Research Institute for Environmental Medicine (IUF) Neural Progenitor Cell Migration and Differentiation Assay for Cytotoxicity (NPC2-5) (AID 2284306; active means hit-call score of the fitted dose curve at least 0.9, where 1 is the maximum;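 further: LDH release into supernatant measured by resorufin fluorescence marking membrane damage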). An outline of the steps: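 Membrane-integrity cytotoxicity at 72 h, read as LDH-driven resorufin fluorescence in supernatant. hNPC spheres from fetal cortex differentiate on coated plates in N2 medium, 37C, 5% CO2; seven serial compound concentrations plus solvent control (DMSO ≤0.1%).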

The nature of assay [14]: IUF_NPC2-5_cell_number_120hr: Cell Number Assessment at 120 hours in the Leibniz Research Institute for Environmental Medicine (IUF) Neural Progenitor Cell Migration and Differentiation Assay (NPC2-5) (AID 2284308).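 Further: count of Hoechst-stained nuclei in migration zone around plated human neural progenitor spheres.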 In outline: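 Counting of all Hoechst-stained nuclei in the migration area at 120 h, versus DMSO control. Primary hNPC spheres differentiated on poly-D-lysine/laminin in N2 medium at 37C, dosed from day 0 (7 concentrations, DMSO ≤0.1%), half-refed day 3.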

The nature of assay [15]: IUF_NPC2-5_viability_120hr: Viability Assessment at 120 hours in the Leibniz Research Institute for Environmental Medicine (IUF) Neural Progenitor Cell Migration and Differentiation Assay (NPC2-5) (AID 2284312). In outline: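 Alamar blue resorufin fluorescence read after 5 days of differentiation, with compound present from day 0 and replenished at day 3. Primary hNPC spheres on laminin-coated plates, 37C; seven concentrations plus solvent control, fitted against DMSO.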

Assay [16] in a line: CCTE_Mundy_HCI_Cortical_NOG_NeuriteLength: CCTE's Neurite Outgrowth Assay in rat cortical cells for Neurite Length, Mundy Lab (AID 2284213).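 On AC50: neurites imaged about 48 to 50 h after chemical exposure began.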 An outline of the steps:
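First, rat primary cortical cells were plated and, 2 h later, given test chemical as a 1/10 dilution. Finally, βIII-tubulin immunostaining enabled automated imaging of neurite length.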

The nature of assay [17]: CCTE_Mundy_HCI_Cortical_Synap_Neur_Matur_NeuriteLength: CCTE's Synaptogenesis and Neurite Maturation Assay in rat cortical cells for Neurite Length, Mundy Lab (AID 2284214). An outline of the steps: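 DMSO-normalised neurite length, from high-content imaging of anti-MAP2-stained rat cortical cells fixed at DIV 12. Glia were suppressed with AraC (DIV 5) before chemical exposure from DIV 7.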

The nature of assay [18]: CCTE_Mundy_HCI_Cortical_Synap_Neur_Matur_NeuriteSpotCountPerNeuron: CCTE's Synaptogenesis and Neurite Maturation Assay in rat cortical cells for Neurite Spot Count per Neuron Count, Mundy Lab (AID 2284215). In outline: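 High-content imaging counts synaptophysin puncta along MAP2-labelled neurites per neuron after chemical exposure of rat cortical cells from DIV 7 to termination at DIV 12 (AraC added DIV 5). Loss of signal relative to DMSO.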

Assay [19] in a line: CCTE_Mundy_HCI_Cortical_Synap_Neur_Matur_SynapseCount: CCTE's Synaptogenesis and Neurite Maturation Assay in rat cortical cells for Synapse Count, Mundy Lab (AID 2284218). In outline: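 Endpoint: synapses/neuron by HCI (synaptophysin puncta on MAP2-labelled neurites, Hoechst nuclei). Rat primary cortical cells, AraC DIV 5, dosed DIV 7, fixed DIV 12; DMSO negative control.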

A short description of assay [20]: CCTE_Harrill_HTTr_Apoptosis_MCF7: CCTE's 6-hour Apoptosis Assessment for the High-Throughput Transcriptomics (HTTr) Platform, in MCF-7 cells cultured in DMEM + 10% fetal bovine serum, Harrill Lab (AID 2284011). In outline:
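High-content imaging of CellEvent Caspase 3/7 Green signal follows a six-hour exposure, with eight concentrations per chemical. MCF-7 cells grown in DMEM plus 10% fetal bovine serum; activity fitted in both directions against DMSO.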

For the compound `C[n+]1ccc(-c2ccccc2)cc1`, the call in assay [1], in assay [2], in assay [5], in [6], in assay [7] and in assay [8] was inactive. Moreover, the call in assay [9], in assay [10], in assay [11], in assay [12], in assay [13] and in assay [14] was inactive. In addition, the compound was called inactive in assay [15]. The results for the AC50 in assay [3] and in assay [4] were 4.54 µM (active) and 18.7 µM (active), respectively.

On to `O=C(O)CNCP(=O)(O)O`, for which the compound was called inactive in assay [1], in assay [16], in assay [17], in assay [18] and in [19].

With `O.O.O.O.O.[Cd+2].[Cd+2].[Cl-].[Cl-].[Cl-].[Cl-]`, the AC50 – broadly, the midpoint of the concentration-response curve, whichever way the signal moves – is 0.458 µM (active) in assay [1]; 30.8 µM (active) in assay [16]; 1.84 µM (active) in [17]; 1.62 µM (active) in assay [18]; 1.67 µM (active) in assay [19].

On to `COCCOC(C)=O`, for which the result in assay [20] was inactive.

Turning to `[CH3][Sn]([CH3])[CH3]`, the AC50 was 1.58 µM (active) in assay [1]; 1.78 µM (active) in assay [16]; 2.41 µM (active) in assay [17]; 1.77 µM (active) in assay [18]; 1.79 µM (active) in assay [19].

For the compound `[Cl-].[Cl-].[Cl-].[Gd+3]`, the outcome in assay [20] was inactive.

For the compound `Cn1nc(C(F)(F)F)c(CS(=O)(=O)C2=NOC(C)(C)C2)c1OC(F)F`, the AC50 in assay [1] was 68.9 µM (active); in assay [4], 22.1 µM (active); in assay [16], 66.8 µM (active); in assay [17] it was 28 µM (active); in [18] it was 9.92 µM (active); in assay [8], 33.8 µM (active). In addition, the AC50 in assay [11] is 9.95 µM (active); in assay [12], 42.3 µM (active). In addition, the result in assay [2], in assay [3], in assay [5], in assay [19], in assay [6] and in [7] was inactive. The call in [9], in assay [10], in assay [13], in assay [14] and in assay [15] was inactive.

With `Cc1cc(N)ccc1N`, the outcome in assay [20] was inactive.

Take `CCOP(=O)(OCC)SCSCC`: the compound was classed as inactive in assay [1], in assay [2], in assay [3], in assay [4], in assay [5] and in [17]. For the same compound, the outcome in assay [18], in [19], in assay [6], in [7], in assay [8] and in [9] was inactive. Further, the compound was called inactive in [10], in [11], in assay [12], in [13], in assay [14] and in assay [15]. In assay [16], the AC50 was 78.3 µM (active).

For `CC1(C)[C@@H](C=C(Cl)Cl)[C@@H]1C(=O)O[C@@H](C#N)c1ccc(F)c(Oc2ccccc2)c1`, the compound was classed as inactive in assay [1], in assay [3], in assay [4], in assay [5], in assay [16] and in [17]. Moreover, the compound was classed as inactive in assay [18], in assay [19], in assay [7], in assay [8], in assay [9] and in assay [10]. Moreover, the compound was called inactive in [11], in assay [12], in [13], in assay [14] and in assay [15].

Turning to `CCCCOC(=O)N(C)SN(C)C(=O)Oc1cccc2c1OC(C)(C)C2`, in assay [20], the result was inactive.

Consider `CCOP(=O)(O)OCC`, for which, in [20], the result was inactive.

`CCOP(=O)(OCC)OC(Cl)C(Cl)(Cl)Cl` (centres undefined): the concentration at half-maximal activity (AC50) in [1] was 2.24 µM (active); in [14], 36 µM (active). For the same compound, the compound was called inactive in [2], in assay [3], in [4], in assay [5], in assay [16] and in assay [17]. Further, the compound was called inactive in assay [18], in assay [19], in assay [6], in assay [7], in assay [8] and in assay [9]. For the same compound, the outcome in assay [10], in assay [11], in assay [12], in assay [13] and in assay [15] was inactive.
